From PubChem
ssDAF12 agonist = activates DAF-12 receptor from parasite S. stercoralis. activation, % at 6.8 µM. HEK293 ssDAF-12/GRIP1 lit1-tk-luc reporter, luminescence; % of 3 µM dafachronic acid response. 370,000 compounds, 1% hits;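 active means activation above the mean over all tested compounds plus 3 SD, cut at about 0.9% in these data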
PolyA inhibitor = inhibitors of polyadenylation in S. cerevisiae. 300,000 compounds, 0.02% hits. activity score, % at 12 µM. AID 1875. S. cerevisiae SKY197-pL101 polyadenylation reporter, beta-gal luminescence; efflux-impaired pdr1/pdr3 knockout yeast; score 100 = 6 SD above DMSO;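 active means lowest replicate activity score at least 50, where 100 means six control SD above control mean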;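 further: yeast exposed to compound for 9 h at 30 °C; higher score means more reporter readthrough which indicates perturbed polyadenylation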
DAX1 inh-1 = inhibitors of human orphan nuclear receptor DAX1 (NR0B1); P51843; HEK293 Gal4-DAX1 luciferase reporter, luminescence; inhibition, % at 6.75 µM; 340,000 compounds, 0.99% hits;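 active means inhibition above the mean over all tested compounds plus 3 SD, cut at about 4.2% in these data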;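 further: inhibition shows as a rise in luminescence from relieved DAX1 repression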
Target sequence (P51843 207-470 limits assumed): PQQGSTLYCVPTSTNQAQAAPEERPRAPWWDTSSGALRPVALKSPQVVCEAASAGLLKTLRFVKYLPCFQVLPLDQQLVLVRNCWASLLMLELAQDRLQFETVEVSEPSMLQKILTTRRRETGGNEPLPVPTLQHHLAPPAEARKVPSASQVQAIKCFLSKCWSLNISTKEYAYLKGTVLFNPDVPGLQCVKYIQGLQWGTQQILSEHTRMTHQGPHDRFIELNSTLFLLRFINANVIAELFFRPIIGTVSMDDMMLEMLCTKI
hcDAF-12 act = activators of H. contortus DAF-12 nuclear receptor | HEK293 hcDAF-12 lit1-tk-luc reporter, luminescence; 0% DMSO, 100% Δ7-dafachronic acid | activation, % at 6.8 µM | 370,000 compounds, 1.4% hits;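 active means activation above the mean of all tested compounds plus 3 SD, cut at about 5.5% in these data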
hgDAF12 agonist = agonists of H. glycines DAF-12 nuclear receptor; HEK293 GAL4-hgDAF12 UAS-luciferase reporter, agonist luminescence; normalized to butyrate control; 370,000 compounds, 1.8% hits; activation, % at 6.8 µM;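 active means activation above a cutoff set at the mean of all screened compounds plus 3 SD, cut at about 10% in these data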
DAX1 inh-2 = blocks DAX1 repression of SF-1 activated StAR promoter. HEK293T StAR-luciferase reporter, SF-1/DAX-1 repression relief. inhibition, % at 6.8 µM. 370,000 compounds, 1.1% hits;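 active means inhibition above the mean over all tested compounds plus 3 SD, cut at about 3.6% in these data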;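 further: higher inhibition means more luminescence from relief of DAX-1 repression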
DAX1 inh confirm = confirmation of human DAX1 (NR0B1) inhibitors | AID 652134 | inhibition, % at 6.8 µM | shares compounds with DAX1 inh-2 | HEK293T StAR-promoter luciferase reporter, SF-1/DAX-1 repression | 2,400 compounds, 87% hits;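 active means inhibition above the average of every tested compound plus 3 SD, cut at about 3.8% in these data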;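 further: active compounds raise luminescence by relieving repression of the StAR reporter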
SF1 AF2mut Luc = nonselective inhibitor or artifact in SF-1 mutant DAX1 counter-screen. shares compounds with DAX1 inh-2. HEK293 StAR-luciferase, SF-1 AF2 mutant, luminescence. inhibition, % at 6.8 µM. 2,400 compounds, 78% hits. AID 652136;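 active means inhibition above the mean of all tested compounds plus 3 SD, cut at about 3% in these data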
LXRb hcDAF ctr = LXR-beta agonism as hcDAF-12 counter-screen; shares compounds with hcDAF-12 act; HEK293 Gal4-LXR tk-luc reporter, luminescence, 24 h; normalized: DMSO 0%, positive control 100%; activation, % at 6.8 µM; 3,400 tested, under 10 active;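 active means mean percent activation of the reporter above a cutoff set as the average over tested compounds plus their standard deviation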
Target sequence (P55055 whole entry, looked up, the tested form may be a part): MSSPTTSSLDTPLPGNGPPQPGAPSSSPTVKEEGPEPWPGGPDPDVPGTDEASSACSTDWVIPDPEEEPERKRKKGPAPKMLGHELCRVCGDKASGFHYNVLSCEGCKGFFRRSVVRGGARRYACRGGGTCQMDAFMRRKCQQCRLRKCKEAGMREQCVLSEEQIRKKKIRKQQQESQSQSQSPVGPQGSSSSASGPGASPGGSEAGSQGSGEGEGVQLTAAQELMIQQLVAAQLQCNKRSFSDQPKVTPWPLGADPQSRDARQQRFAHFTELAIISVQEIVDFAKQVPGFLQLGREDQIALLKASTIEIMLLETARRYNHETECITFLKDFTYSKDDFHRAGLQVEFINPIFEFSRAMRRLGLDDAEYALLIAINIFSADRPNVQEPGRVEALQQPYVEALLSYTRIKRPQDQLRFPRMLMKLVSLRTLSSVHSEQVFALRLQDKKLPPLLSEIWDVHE
hcDAF12 ag = confirmation of H. contortus DAF-12 agonists; HEK293 hcDAF-12 lit1-tk-luc reporter, luminescence; % of Δ7-dafachronic acid response; activation, % at 6.8 µM; 3,400 compounds, 61% hits; shares compounds with hcDAF-12 act;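 active means mean activation across triplicate tests above the threshold derived from the earlier primary screen, cut at about 5.5% in these data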
hgDAF12 conf = hgDAF-12 agonism, confirmation assay. shares compounds with hgDAF12 agonist. HEK293 GAL4-hgDAF12 luciferase reporter, agonist mode; percent of butyrate response. activation, % at 6.8 µM. 3,300 compounds, 80% hits. AID 743050;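 active means mean activation over triplicate wells above the hit cutoff derived from the earlier primary screen, cut at about 11% in these data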
LXRb DAF12 ctr = activates human LXR-beta, counter-screen for DAF-12 agonists; shares compounds with hgDAF12 agonist; HEK293 Gal4-LXR luciferase reporter, 24 h; activation, % at 6.8 µM; 3,300 tested, under 10 active; AID 743051;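 active means mean activation of the triplicate above a set limit carried over from the primary screen, none filed active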
Numbers stand for hits; - = inactive; . = no result given. The list is not random: actives were taken first. Their share in the collection is about 4.1%.

SMILES	ssDAF12 agonist	PolyA inhibitor	DAX1 inh-1	hcDAF-12 act	hgDAF12 agonist	DAX1 inh-2	DAX1 inh confirm	SF1 AF2mut Luc	hgDAF12 conf	LXRb DAF12 ctr	others
Cc1ccc(C)n1-c1sc2c(c1C#N)CCC(C)C2 (centres undefined)	-	-	-	-	-	-	.	.	.	.
CN1C(=O)[C@@]2(C3=C(CCCC3=O)OC3=C2C(=O)CC(C)(C)C3)c2ccccc21	-	.	.	-	-	-	.	.	.	.
Cc1ccccc1NC(=O)OC1CC2CC1[C@H]1CCCCN1[C@H]2Cc1ccccc1 (some centres undefined)	-	.	.	-	-	-	.	.	.	.
COc1ccc2[nH]c3c(c2c1)CCN[C@]31C(=O)N(Cc2cn(Cc3ccccc3)nn2)c2ccccc21	-	.	.	-	-	-	.	.	.	.
CCc1sc(C(=O)N2CCc3ccccc32)cc1C	3.5	-	-	10	33	6.3	11	6.6	21	-	LXRb hcDAF ctr=-;hcDAF12 ag=7.2
NC(=O)c1ccc(OCc2ccccc2)nc1	-	.	-	-	15	5.0	5.8	3.3	11	-
O=C(NCc1ccc(Cl)cc1)OCCN1C(=O)CCC12CCC(c1ccccc1)CC2 (centres undefined)	-	.	.	-	-	-	.	.	.	.
CCOC(=O)C1=CCC(c2cc3ccccc3[nH]2)NC1 (centres undefined)	1.1	.	.	8.0	15	5.7	8.9	5.0	19	-	LXRb hcDAF ctr=-;hcDAF12 ag=6.4
Cc1ccc2oc(C(=O)NC3CCS(=O)(=O)C3)c(C)c2c1 (centres undefined)	-	-	-	-	-	-	.	.	.	.
CCN(CC)c1ccc(N=Nc2nn(C)c(C)c2[N+](=O)[O-])cc1	1.2	-	-	-	16	4.7	14	5.2	15	-
Cc1ccc(N2CC(C(=O)N3CCOCC3)CC2=O)cc1Cl (centres undefined)	-	-	-	-	-	-	.	.	.	.
CC(=O)Nc1ccc(-c2ccnc3c2CC(C(=O)NCCc2ccccc2)O3)cc1 (centres undefined)	-	.	.	-	-	-	.	.	.	.
O=C(Nc1nc2c(s1)COc1ccccc1-2)c1cccs1	-	-	4.8	-	15	12	8.8	9.4	-	-
Cc1ccc(NC(=S)NC(=O)C2CCCC2)c(Br)c1	-	.	-	6.3	15	9.3	9.5	4.7	21	-
Cn1c(=O)[nH]c(=O)c2c1nc(SCC(=O)O)n2CCc1ccccc1	-	-	-	-	-	-	.	.	.	.
CCCCCCn1c(=O)n2n(c1=O)[C@@H]1CN(S(=O)(=O)c3ccc(C)cc3)C[C@]1(O)[C@@H](OC(=O)NCc1ccccc1)C2	-	.	-	-	-	-	.	.	.	.
CC(C)c1ccc(Nc2ncccc2C(=O)O)cc1	-	-	-	6.0	22	6.4	15	7.4	21	-
Cc1ccc(NC(=S)c2ccc(N(C)C)cc2)cc1	-	-	-	-	14	5.6	13	7.8	17	-
Cc1cc(-c2nc3ccccc3[nH]2)ccc1N	1.2	-	-	6.4	15.3	8.0	14.3	7.2	17.1	-
Cc1ccc(Nc2ncnc3nc[nH]c23)cc1Cl	-	-	-	-	13.7	6.4	8.1	5.5	14.0	-
CC(=O)Nc1cccc(NS(=O)(=O)c2ccc3c(c2)CCC(=O)N3)c1	-	.	-	-	-	-	.	.	.	.
O=C(CSc1nnc(-c2ccc(Cl)cc2)n1-c1ccccc1)Nc1ccc2c(c1)OCCO2	-	.	.	-	-	-	.	.	.	.
COc1ccc(Cn2cc(COC(=O)Nc3ccc(F)cc3)nn2)cc1	-	.	.	-	-	-	.	.	.	.
Cc1ccsc1/C=C/c1ccc2ccccc2n1	3.0	-	-	23.2	16.1	5.0	7.3	-	15.2	-	LXRb hcDAF ctr=-;hcDAF12 ag=21.9
Cc1ccc(NC(=O)/C(Cl)=C/c2ccccc2)cc1C	1.0	-	-	9.7	20	7.0	20	8.2	21	-	LXRb hcDAF ctr=-;hcDAF12 ag=8.4
SMILES	ssDAF12 agonist	PolyA inhibitor	DAX1 inh-1	hcDAF-12 act	hgDAF12 agonist	DAX1 inh-2	DAX1 inh confirm	SF1 AF2mut Luc	hgDAF12 conf	LXRb DAF12 ctr	others
Nc1nonc1-c1noc(COc2ccccc2Cl)n1	-	-	-	-	-	-	.	.	.	.
CCOCC(=O)Nc1cc(C(=O)NCCc2ccccc2)ccc1Cl	-	-	-	-	14	4.5	9.0	4.3	13	-
O=C(Nc1ccc2c(c1)OCO2)c1ccc(Cl)cc1Cl	-	-	-	10.8	18.4	15.9	14.5	5.0	17.4	-	LXRb hcDAF ctr=-;hcDAF12 ag=6.6
O=C(NCCc1c[nH]c2ccccc12)c1c(Cl)nc2sccn12	-	-	-	-	-	-	.	.	.	.
COc1ccc(/C=C2\SC(=O)N(CCNC(=O)C3CC4C=CC3C4)C2=O)cc1 (centres undefined)	-	-	-	-	21	5.5	8.6	4.3	23	-
C/C(=N\NC(=O)c1cccc(F)c1)c1ccc(NC(=O)Cc2ccccc2)cc1	-	.	-	6.4	14	7.0	-	-	-	-
CCCn1cnc2cc(NC(=O)c3ccco3)ccc21	1.2	-	-	6.6	15	5.5	-	3.8	-	-	LXRb hcDAF ctr=-;hcDAF12 ag=-
Cc1ccccc1-c1nnc(-c2cccc3ccccc23)o1	-	.	-	-	-	-	.	.	.	.
O=C(COc1ccc2c(c1)CCC2)NCc1ccccc1	-	-	-	-	-	-	.	.	.	.
COc1ccc(CNS(=O)(=O)CC2NCCc3ccccc32)cc1 (centres undefined)	-	.	.	-	-	-	.	.	.	.
COc1ccc(C(=O)Nc2nnc(SCC(=O)Nc3ccc(NC(C)=O)cc3)s2)c(OC)c1	-	-	9.3	8.7	14	13	14	7.2	19	-	LXRb hcDAF ctr=-;hcDAF12 ag=7.6
COc1ccc(/C=N/Nc2cc(OC)ncn2)cc1	2.2	-	-	9.2	14	6.5	15	7.2	16	-	LXRb hcDAF ctr=-;hcDAF12 ag=9.4
O=C(COC(=O)c1cccc(-n2cnnn2)c1)c1ccc(F)cc1	-	-	-	-	-	-	.	.	.	.
Cc1cc(/C=N/NC(N)=S)c(C)n1-c1ccc(Cl)c(Cl)c1	-	-	-	-	-	-	.	.	.	.
